Data as given in publication PMC7862700, “An all-to-all approach to the identification of sequence-specific readers for epigenetic DNA modifications on cytosine”.

How the values were obtained:
Test in all cases: DAPPL (digital affinity profiling via proximity ligation, sequencing); 10 mM Tris-HCl pH 7.5, 50 mM NaCl, 1 mM DTT, 4% glycerol, room temperature, 30 min; GST-TFs on glutathione beads, 16-mer random dsDNA library, 0.1% formaldehyde crosslink after washing; high values mean tight binding
FLI1 = target: T1, FLI1 (Homo sapiens, UniProt Q01543 1-452); conditions: protein: recombinant; tags: N-terminal GST; dsDNA, one strand shown
T1 sequence: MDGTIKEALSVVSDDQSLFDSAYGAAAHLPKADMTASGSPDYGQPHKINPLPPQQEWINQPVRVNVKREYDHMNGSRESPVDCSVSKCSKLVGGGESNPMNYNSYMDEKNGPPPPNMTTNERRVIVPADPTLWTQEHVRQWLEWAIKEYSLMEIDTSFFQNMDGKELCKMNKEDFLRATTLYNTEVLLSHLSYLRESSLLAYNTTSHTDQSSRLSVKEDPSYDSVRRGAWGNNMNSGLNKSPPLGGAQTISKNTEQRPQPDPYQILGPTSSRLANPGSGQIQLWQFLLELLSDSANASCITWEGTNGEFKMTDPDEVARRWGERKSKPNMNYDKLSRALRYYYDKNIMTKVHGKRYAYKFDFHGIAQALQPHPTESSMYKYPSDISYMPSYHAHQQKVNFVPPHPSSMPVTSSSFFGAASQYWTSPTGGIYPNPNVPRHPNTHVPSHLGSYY
Method in brief: (§1)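 Human transcription factors carrying a GST fusion were produced in yeast, bound to glutathione beads, tagged with DNA barcodes and pooled together with a tag-only sample. Each pool was held with 200 nmole of a random double-stranded 16-mer DNA library in Tris/NaCl/DTT/glycerol buffer for 30 min at room temperature, then washed, crosslinked in 0.1% formaldehyde, proximity-ligated with BsaI/T4 ligase (1 h, 37 °C), PCR-amplified and sequenced on an Illumina NextSeq500. Binding signal is the read frequency of each hexamer for a given factor divided by its frequency in the tag-only sample.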

ELK1 = target: T2, ELK1 (Homo sapiens, UniProt P19419 1-428); conditions: protein: recombinant; tags: N-terminal GST; dsDNA, one strand shown
T2 sequence: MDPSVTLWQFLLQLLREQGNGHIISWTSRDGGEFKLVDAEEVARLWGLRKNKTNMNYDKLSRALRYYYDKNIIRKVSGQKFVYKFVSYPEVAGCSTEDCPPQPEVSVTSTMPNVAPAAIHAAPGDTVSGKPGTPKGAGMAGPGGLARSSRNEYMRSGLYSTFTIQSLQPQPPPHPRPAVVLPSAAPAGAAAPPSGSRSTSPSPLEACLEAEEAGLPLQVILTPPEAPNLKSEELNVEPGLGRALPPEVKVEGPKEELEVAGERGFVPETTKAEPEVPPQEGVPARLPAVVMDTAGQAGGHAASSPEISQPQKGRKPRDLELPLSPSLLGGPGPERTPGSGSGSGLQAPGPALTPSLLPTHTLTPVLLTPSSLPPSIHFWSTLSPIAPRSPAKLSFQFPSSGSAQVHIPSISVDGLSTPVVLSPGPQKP
Method in brief: as §1

GABPA = target: T3, GABPA (Homo sapiens, UniProt Q06546 1-454); conditions: protein: recombinant; tags: N-terminal GST; dsDNA, one strand shown
T3 sequence: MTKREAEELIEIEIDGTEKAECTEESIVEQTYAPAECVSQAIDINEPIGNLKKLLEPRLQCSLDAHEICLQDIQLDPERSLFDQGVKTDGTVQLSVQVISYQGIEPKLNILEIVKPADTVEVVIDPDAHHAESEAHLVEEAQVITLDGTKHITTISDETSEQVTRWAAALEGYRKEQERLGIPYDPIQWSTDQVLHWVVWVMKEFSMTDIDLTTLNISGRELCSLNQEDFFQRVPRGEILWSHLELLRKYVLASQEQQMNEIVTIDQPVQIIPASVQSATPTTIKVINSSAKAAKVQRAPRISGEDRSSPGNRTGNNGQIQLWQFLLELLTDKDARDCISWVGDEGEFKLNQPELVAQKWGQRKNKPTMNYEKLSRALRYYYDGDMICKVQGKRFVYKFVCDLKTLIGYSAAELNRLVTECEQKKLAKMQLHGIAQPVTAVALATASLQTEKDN
Method in brief: as §1

ERG = target: T4, ERG (Homo sapiens, UniProt P11308 1-479); conditions: protein: recombinant; tags: N-terminal GST; dsDNA, one strand shown
T4 sequence: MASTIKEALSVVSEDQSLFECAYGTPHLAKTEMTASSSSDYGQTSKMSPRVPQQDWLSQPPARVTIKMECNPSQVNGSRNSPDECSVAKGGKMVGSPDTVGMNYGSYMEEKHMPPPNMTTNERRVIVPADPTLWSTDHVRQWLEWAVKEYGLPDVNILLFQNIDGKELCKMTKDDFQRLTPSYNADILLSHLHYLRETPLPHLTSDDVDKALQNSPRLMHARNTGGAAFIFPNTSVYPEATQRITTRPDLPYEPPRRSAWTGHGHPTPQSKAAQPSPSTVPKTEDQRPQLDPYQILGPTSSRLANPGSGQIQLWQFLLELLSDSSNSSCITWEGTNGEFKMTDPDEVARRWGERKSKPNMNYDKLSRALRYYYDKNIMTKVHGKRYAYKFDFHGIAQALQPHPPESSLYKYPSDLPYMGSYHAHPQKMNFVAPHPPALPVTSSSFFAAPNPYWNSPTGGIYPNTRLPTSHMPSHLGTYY
Method in brief: as §1

ELF1 = ELF1 (Homo sapiens, UniProt P32519 1-619); conditions: protein: recombinant; tags: N-terminal GST; dsDNA, one strand shown
Sequence of ELF1 (P32519 whole entry): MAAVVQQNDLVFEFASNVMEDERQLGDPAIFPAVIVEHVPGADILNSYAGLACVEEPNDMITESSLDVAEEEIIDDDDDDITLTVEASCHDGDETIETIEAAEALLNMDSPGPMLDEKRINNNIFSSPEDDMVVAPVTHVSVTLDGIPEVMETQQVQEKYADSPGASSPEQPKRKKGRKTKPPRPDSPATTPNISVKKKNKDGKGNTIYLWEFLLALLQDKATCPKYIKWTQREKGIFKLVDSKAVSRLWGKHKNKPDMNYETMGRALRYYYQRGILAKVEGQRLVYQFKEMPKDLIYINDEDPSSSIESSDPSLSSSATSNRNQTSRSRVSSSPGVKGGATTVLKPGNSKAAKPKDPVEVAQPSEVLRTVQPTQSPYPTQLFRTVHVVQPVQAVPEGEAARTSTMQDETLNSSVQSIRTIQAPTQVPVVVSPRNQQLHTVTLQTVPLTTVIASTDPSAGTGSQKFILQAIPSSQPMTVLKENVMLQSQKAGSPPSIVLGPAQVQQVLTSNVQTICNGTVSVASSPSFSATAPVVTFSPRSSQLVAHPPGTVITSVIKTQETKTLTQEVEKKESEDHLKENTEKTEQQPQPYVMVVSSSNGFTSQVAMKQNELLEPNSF
Method in brief: as §1

EHF = target: T5, EHF (Homo sapiens, UniProt Q9NZC4 1-300); conditions: protein: recombinant; tags: N-terminal GST; dsDNA, one strand shown
T5 sequence: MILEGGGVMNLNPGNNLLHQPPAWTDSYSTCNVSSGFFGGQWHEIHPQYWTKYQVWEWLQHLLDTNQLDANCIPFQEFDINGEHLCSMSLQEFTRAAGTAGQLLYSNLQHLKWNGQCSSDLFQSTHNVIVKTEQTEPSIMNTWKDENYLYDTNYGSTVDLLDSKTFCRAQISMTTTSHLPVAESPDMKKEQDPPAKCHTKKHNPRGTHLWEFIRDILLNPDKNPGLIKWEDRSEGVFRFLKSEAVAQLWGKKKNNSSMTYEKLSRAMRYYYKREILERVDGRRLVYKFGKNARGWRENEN
Method in brief: as §1

SPI1 = SPI1 (Homo sapiens, UniProt P17947 1-270); conditions: protein: recombinant; tags: N-terminal GST; dsDNA, one strand shown
Method in brief: as §1

SPIB = SPIB (Homo sapiens, UniProt Q01892 1-262); conditions: protein: recombinant; tags: N-terminal GST; dsDNA, one strand shown
Sequence of SPIB (Q01892 whole entry): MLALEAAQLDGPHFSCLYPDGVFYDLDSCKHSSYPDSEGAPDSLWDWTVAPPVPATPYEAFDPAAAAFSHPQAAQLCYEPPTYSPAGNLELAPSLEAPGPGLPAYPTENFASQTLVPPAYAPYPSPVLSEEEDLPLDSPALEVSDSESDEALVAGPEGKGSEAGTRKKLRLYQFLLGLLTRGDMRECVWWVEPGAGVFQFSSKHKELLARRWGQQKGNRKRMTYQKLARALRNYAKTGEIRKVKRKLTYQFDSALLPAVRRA
Method in brief: as §1

ELK3 = target: T6, ELK3 (Homo sapiens, UniProt P41970 1-407); conditions: protein: recombinant; tags: N-terminal GST; dsDNA, one strand shown
T6 sequence: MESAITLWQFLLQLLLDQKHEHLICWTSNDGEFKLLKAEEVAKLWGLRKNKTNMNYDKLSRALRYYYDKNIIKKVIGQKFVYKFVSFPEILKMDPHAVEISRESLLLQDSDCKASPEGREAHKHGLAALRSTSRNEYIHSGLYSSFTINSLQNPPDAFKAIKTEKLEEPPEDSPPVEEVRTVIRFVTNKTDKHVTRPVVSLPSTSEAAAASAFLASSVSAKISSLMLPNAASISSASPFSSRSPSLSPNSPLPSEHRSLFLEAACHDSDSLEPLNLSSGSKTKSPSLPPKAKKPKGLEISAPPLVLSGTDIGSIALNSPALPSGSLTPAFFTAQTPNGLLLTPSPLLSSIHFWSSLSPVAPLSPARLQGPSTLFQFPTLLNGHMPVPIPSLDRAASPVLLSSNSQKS
Method in brief: as §1

FEV = target: T7, FEV (Homo sapiens, UniProt Q99581 1-238); conditions: protein: recombinant; tags: N-terminal GST; dsDNA, one strand shown
T7 sequence: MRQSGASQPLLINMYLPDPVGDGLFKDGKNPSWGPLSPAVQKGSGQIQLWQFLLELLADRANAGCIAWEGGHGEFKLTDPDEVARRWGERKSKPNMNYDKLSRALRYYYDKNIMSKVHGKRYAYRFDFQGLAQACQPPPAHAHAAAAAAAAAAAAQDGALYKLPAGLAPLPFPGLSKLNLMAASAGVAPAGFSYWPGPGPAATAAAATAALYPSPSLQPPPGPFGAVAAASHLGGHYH
Method in brief: as §1

ETV5 = ETV5 (Homo sapiens, UniProt P41161 1-510); conditions: protein: recombinant; tags: N-terminal GST; dsDNA, one strand shown
Sequence of ETV5 (P41161 whole entry): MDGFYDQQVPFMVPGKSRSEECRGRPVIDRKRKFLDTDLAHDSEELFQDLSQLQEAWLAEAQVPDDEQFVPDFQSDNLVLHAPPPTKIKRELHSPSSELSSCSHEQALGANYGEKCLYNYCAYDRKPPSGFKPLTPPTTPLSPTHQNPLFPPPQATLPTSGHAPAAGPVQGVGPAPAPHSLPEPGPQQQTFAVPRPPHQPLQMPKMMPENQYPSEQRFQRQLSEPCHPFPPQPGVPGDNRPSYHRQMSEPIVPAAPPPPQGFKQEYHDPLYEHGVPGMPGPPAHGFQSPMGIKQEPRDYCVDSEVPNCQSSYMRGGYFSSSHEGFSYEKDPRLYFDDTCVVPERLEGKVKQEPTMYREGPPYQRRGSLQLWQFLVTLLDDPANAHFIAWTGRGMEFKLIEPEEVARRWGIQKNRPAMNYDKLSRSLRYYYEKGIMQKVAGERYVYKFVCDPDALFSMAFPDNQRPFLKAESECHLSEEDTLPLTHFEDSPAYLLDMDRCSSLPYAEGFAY
Method in brief: as §1

HSF1 = HSF1 (Homo sapiens, UniProt Q00613 1-529); conditions: protein: recombinant; tags: N-terminal GST; chain copies: 3; dsDNA, one strand shown
Sequence of HSF1 (Q00613 whole entry): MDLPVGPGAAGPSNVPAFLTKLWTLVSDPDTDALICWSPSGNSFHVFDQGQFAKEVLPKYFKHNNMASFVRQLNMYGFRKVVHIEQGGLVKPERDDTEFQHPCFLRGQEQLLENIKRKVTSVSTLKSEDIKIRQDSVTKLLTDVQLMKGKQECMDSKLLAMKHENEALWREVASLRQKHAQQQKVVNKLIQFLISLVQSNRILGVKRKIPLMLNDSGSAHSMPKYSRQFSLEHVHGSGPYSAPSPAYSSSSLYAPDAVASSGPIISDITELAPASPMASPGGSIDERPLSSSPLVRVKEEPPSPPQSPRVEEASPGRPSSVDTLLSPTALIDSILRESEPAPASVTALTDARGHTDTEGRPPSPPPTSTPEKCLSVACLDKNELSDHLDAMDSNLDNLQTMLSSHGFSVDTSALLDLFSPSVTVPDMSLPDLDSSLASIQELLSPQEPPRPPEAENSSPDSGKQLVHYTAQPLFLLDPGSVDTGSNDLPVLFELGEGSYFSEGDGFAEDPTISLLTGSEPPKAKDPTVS
Method in brief: as §1

SPIC = target: T8, SPIC (Homo sapiens, UniProt Q8N5J4 1-248); conditions: protein: recombinant; tags: N-terminal GST; dsDNA, one strand shown
T8 sequence: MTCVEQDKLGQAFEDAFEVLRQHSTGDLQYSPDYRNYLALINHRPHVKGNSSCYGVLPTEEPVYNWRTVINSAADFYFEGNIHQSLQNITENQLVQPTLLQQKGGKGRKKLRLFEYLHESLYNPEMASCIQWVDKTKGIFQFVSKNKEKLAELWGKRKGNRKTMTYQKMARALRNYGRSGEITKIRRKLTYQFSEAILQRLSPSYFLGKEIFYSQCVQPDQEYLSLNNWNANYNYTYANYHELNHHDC
Method in brief: as §1

ELF4 = ELF4 (Homo sapiens, UniProt Q99607 1-663); conditions: protein: recombinant; tags: N-terminal GST; dsDNA, one strand shown
Sequence of ELF4 (Q99607 whole entry): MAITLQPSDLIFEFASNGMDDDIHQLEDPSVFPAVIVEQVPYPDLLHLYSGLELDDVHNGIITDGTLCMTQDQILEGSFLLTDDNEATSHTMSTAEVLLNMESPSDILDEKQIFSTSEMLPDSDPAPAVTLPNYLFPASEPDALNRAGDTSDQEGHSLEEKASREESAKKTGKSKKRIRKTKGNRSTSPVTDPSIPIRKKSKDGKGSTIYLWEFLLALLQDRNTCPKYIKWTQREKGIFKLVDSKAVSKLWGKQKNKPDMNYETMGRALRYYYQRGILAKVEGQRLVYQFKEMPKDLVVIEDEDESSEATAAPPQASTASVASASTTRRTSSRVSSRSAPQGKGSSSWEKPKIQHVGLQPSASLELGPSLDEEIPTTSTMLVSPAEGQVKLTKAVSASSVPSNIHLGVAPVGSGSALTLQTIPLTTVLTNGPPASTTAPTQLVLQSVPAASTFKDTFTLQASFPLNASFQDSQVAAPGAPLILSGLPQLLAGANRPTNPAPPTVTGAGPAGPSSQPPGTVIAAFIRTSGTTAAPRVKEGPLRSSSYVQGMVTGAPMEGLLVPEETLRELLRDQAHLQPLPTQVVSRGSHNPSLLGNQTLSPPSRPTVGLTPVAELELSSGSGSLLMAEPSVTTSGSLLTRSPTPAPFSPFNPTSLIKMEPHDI
Method in brief: as §1

ELK4 = target: T9, ELK4 (Homo sapiens, UniProt P28324-2 1-405); conditions: protein: recombinant; tags: N-terminal GST; dsDNA, one strand shown
T9 sequence: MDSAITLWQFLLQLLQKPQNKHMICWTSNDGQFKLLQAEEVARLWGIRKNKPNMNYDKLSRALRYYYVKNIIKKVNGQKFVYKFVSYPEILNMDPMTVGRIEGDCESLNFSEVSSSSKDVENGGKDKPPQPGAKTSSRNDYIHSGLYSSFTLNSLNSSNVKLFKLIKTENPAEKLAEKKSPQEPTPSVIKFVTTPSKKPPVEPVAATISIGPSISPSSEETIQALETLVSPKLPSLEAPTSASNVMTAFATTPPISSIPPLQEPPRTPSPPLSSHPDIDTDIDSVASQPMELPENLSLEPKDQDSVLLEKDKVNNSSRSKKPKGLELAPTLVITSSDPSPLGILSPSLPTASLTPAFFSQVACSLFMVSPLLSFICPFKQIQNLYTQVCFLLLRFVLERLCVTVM
Method in brief: as §1

ETV2 = target: T10, ETV2 (Homo sapiens, UniProt O00321 1-342); conditions: protein: recombinant; tags: N-terminal GST; dsDNA, one strand shown
T10 sequence: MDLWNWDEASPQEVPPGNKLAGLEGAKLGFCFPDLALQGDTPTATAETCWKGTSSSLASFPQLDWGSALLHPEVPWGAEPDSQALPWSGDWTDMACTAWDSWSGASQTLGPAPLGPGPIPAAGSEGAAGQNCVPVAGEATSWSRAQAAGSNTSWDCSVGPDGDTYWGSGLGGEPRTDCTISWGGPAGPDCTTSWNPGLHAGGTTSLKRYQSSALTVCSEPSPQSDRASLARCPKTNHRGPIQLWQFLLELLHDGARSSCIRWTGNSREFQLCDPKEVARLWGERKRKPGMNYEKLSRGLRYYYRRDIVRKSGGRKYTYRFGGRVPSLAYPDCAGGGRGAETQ
Method in brief: as §1

ELF3 = target: T11, ELF3 (Homo sapiens, UniProt P78545 1-371); conditions: protein: recombinant; tags: N-terminal GST; dsDNA, one strand shown
T11 sequence: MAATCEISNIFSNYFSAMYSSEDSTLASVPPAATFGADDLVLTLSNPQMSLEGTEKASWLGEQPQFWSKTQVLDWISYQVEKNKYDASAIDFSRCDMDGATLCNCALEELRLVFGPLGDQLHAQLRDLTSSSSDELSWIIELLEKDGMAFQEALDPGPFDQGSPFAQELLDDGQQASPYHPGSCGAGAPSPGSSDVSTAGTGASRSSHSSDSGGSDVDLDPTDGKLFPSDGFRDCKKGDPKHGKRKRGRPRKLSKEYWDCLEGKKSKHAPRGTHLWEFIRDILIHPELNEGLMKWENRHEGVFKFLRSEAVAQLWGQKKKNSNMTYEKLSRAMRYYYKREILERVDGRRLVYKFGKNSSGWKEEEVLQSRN
Method in brief: as §1

CRX = CRX (Homo sapiens, UniProt O43186 1-299); conditions: protein: recombinant; tags: N-terminal GST; dsDNA, one strand shown
Sequence of CRX (O43186 whole entry): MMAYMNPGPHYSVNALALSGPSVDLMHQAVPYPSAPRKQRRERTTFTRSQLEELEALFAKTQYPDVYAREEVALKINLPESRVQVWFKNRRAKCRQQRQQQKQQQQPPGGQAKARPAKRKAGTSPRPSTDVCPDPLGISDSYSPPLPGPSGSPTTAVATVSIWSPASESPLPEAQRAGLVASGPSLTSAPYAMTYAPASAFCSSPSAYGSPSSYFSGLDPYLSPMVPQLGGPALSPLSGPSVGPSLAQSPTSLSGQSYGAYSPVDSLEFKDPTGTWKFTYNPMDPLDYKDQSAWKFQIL
Method in brief: as §1

ETV1 = ETV1 (Homo sapiens, UniProt P50549 1-477); conditions: protein: recombinant; tags: N-terminal GST; dsDNA, one strand shown
Sequence of ETV1 (P50549 whole entry): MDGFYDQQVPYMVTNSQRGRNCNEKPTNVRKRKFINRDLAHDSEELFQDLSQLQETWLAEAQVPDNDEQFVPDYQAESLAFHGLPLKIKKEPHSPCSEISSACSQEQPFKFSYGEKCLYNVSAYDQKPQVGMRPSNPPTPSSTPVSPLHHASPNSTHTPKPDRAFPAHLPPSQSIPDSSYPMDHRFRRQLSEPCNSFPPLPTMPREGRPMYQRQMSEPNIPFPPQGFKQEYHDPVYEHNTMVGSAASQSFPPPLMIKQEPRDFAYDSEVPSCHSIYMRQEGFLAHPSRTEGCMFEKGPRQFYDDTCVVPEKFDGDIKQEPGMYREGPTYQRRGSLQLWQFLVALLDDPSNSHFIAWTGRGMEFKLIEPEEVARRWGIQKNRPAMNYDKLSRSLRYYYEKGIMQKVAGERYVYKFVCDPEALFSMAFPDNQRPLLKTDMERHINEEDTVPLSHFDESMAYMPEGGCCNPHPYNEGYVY
Method in brief: as §1

TCCTCA
binding signal (FLI1): 1.53 fold enrichment (6-mer frequency, TF over GST control)
binding signal (ELK1): 1.47 fold enrichment (6-mer frequency, TF over GST control)
binding signal (GABPA): 1.6 fold enrichment (6-mer frequency, TF over GST control)
binding signal (ERG): 1.51 fold enrichment (6-mer frequency, TF over GST control)
binding signal (ELF1): 1.49 fold enrichment (6-mer frequency, TF over GST control)
binding signal (EHF): 1.65 fold enrichment (6-mer frequency, TF over GST control)
binding signal (SPI1): 2.25 fold enrichment (6-mer frequency, TF over GST control)
binding signal (SPIB): 1.6 fold enrichment (6-mer frequency, TF over GST control)
binding signal (ELK3): 1.55 fold enrichment (6-mer frequency, TF over GST control)
binding signal (FEV): 1.52 fold enrichment (6-mer frequency, TF over GST control)
binding signal (ETV5): 1.52 fold enrichment (6-mer frequency, TF over GST control)
binding signal (HSF1): 1.2 fold enrichment (6-mer frequency, TF over GST control)
binding signal (SPIC): 1.63 fold enrichment (6-mer frequency, TF over GST control)
binding signal (ELF4): 1.57 fold enrichment (6-mer frequency, TF over GST control)
binding signal (ELK4): 1.67 fold enrichment (6-mer frequency, TF over GST control)
binding signal (ETV2): 1.66 fold enrichment (6-mer frequency, TF over GST control)
binding signal (ELF3): 1.44 fold enrichment (6-mer frequency, TF over GST control)
binding signal (CRX): 1.4 fold enrichment (6-mer frequency, TF over GST control)
binding signal (ETV1): 1.48 fold enrichment (6-mer frequency, TF over GST control)
